Hit rate of the full screen: of about 390,000 compounds, about 2,600 (0.67%) were called active.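 How the source made its calls: active means mean inhibition of replicates at least 50% and at least half of replicates each reaching 50%; inconclusive means half or more replicates reach 50% but mean below 50%; inactive means the rest.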 The entries come from a sample that favours actives as a whole.

In this test the target is Transforming acidic coiled-coil-containing protein 3 (Homo sapiens) (UniProt Q9Y6A5). Description: disruptors of ARNT/TACC3 protein interaction, primary screen, biochemical, AlphaScreen, single concentration (AID 623870).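 Further: 0% = complete ARNT plus TACC3 wells and 100% = ARNT alone without TACC3.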 Conditions: AlphaScreen His-ARNT PAS-B/GST-TACC3 binding, luminescence; at 9.99 µM; active compounds read high; TACC3 fragment carries E629A point mutation.
Regarding `O=C(OCC(=O)c1cccs1)c1ccc([N+](=O)[O-])o1`, the inhibition was -2.19% (inactive). The figure for `CSc1cccc(NC(=S)N(C(C)C)C(C)c2ccccn2)c1` (stereo not given) is 19% (inactive); for `C[C@@H]1CN([C@@H](C)CO)C(=O)CCCn2cc(nn2)CO[C@H]1CN(C)C(=O)Nc1ccc(N2CCCCC2)cc1` it is 4.48% (inactive); for `O=C(CSc1ccc(-c2ccccn2)nn1)Nc1ccccc1` it is 58.5% (active). In the case of `O=C(NC[C@@H]1[C@@H](c2ccccc2)[C@@H](CO)N1Cc1ccccn1)C1CCC1`, the inhibition is 23.8% (active). The figure for `COc1cc(NC(=O)CSc2ccc(-c3cccnc3)nn2)cc(OC)c1` is -3.2% (inactive); for `CC(C)c1ccc(Cc2nnc(NCCCO)[nH]c2=O)cc1` it is -6.28% (inactive); for `COc1ccc(Nc2ncc(C(=O)N3CCN(c4ccccc4OC)CC3)c3ccccc23)cc1` it is 1.33% (inactive). The figure for `C[C@H]1CN([C@@H](C)CO)C(=O)c2c(c3ccccc3n2C)-c2ccccc2CO[C@H]1CN(C)S(=O)(=O)c1ccc(C#N)cc1` is 11.3% (inactive); for `C[C@@H]1CN([C@@H](C)CO)C(=O)Cc2cc(NC(=O)Nc3ccc(F)cc3)ccc2O[C@@H]1CN(C)S(=O)(=O)c1ccccc1` it is 2.95% (inactive); for `O=C(NC[C@@H]1[C@@H](c2ccccc2)[C@H](CO)N1C(=O)C1CCC1)NC1CCCC1` it is -6.78% (inactive). On to `CCN(C[C@H]1[C@H](c2ccc(-c3ccccc3)cc2)[C@H](CO)N1CC1CC1)C(C)=O`, for which the inhibition is 2.62% (inactive). The figure for `C[C@H]1CN([C@@H](C)CO)C(=O)c2cc(NC(=O)CCN3CCOCC3)ccc2O[C@@H]1CN(C)C(=O)Nc1ccc(C(F)(F)F)cc1` is 26.6% (inactive). The figure for `O=C(Nn1cc(C(=O)N2CCN(c3ccccc3F)CC2)c2ccccc2c1=O)c1cnccn1` is 68.5% (active); for `C[C@@H]1CN([C@H](C)CO)C(=O)c2cc(NC(=O)Cc3cn(C)c4ccccc34)ccc2O[C@@H]1CN(C)S(=O)(=O)c1cccs1` it is -11.1% (inactive). The figure for `Cn1c(SCC(=O)C(C)(C)C)nnc1-c1ccccn1` is 13.6% (inactive).

In the case of `CCCN(C)C[C@@H]1Oc2cc(-c3ccc(C)cc3)ccc2S(=O)(=O)N([C@@H](C)CO)C[C@H]1C`, the inhibition is 3.53% (inactive). The figure for `COc1cccc(NC(=O)C[C@H]2CC[C@@H]3[C@H](COc4ccc(NC(C)=O)cc4C(=O)N3C)O2)c1` is 13% (inactive); for `CCOc1ccc(N/C(N)=N/c2nc(C)c(C)c(=O)[nH]2)cc1` it is -20.7% (inactive). With `COc1ccccc1-c1nnc(NC(=O)c2cccc(N3C(=O)CCC3=O)c2)o1`, the inhibition was 60.7% (active). The figure for `Cc1ccnc(NS(=O)(=O)c2ccc(NC(=O)c3ccc(S(=O)(=O)N4CCOCC4)cc3)cc2)n1` is -1.47% (inactive); for `CCC(=O)N1C[C@H](C)[C@H](OC)CN(C)C(=O)c2ccc(NS(C)(=O)=O)cc2OC[C@H]1C` it is 0.229% (inactive). The figure for `C[C@@H]1CCCCO[C@H](CN(C)C(=O)CCC(F)(F)F)[C@@H](C)CN([C@@H](C)CO)C(=O)c2cc(NC(=O)c3ccncc3)ccc2O1` is 11% (inactive); for `C[C@@H]1CN([C@H](C)CO)C(=O)c2cc(C#CCN(C)C)cnc2O[C@@H]1CN(C)C(=O)Cc1cccnc1` it is -0.97% (inactive); for `Cc1cccc(-c2ccc([C@@H]3[C@@H](CO)N4CCCCN(S(=O)(=O)c5cccs5)C[C@H]34)cc2)c1` it is 14.3% (inactive). The figure for `CCOC(=O)c1cn[nH]c1NC(=S)Nc1ccccc1` is -4.6% (inactive); for `COc1ccc(S(=O)(=O)Nc2cccc3c2O[C@@H](CN(C)S(=O)(=O)c2ccccc2)[C@@H](C)CN([C@@H](C)CO)C3=O)cc1` it is 1.77% (inactive); for `Cc1n[nH]c(=O)nc1N/N=C/c1cccs1` it is 67.8% (active). In the case of `Cc1ccc(S(=O)(=O)N(C)C[C@@H]2OCCCC[C@@H](C)Oc3ccc(NC(=O)C4CCCCC4)cc3C(=O)N([C@H](C)CO)C[C@H]2C)cc1`, the inhibition is -8.72% (inactive).

Regarding `CCCN(C)C[C@@H]1Oc2cc(C#CCc3ccccc3)ccc2S(=O)(=O)N([C@H](C)CO)C[C@@H]1C`, the inhibition was 1.97% (inactive). The figure for `CC(=O)Nc1ccc2c(c1)C(=O)N(C)[C@H]1CC[C@@H](CC(=O)NCC3CC3)O[C@H]1CO2` is -14.7% (inactive). The figure for `CCS(=O)(=O)N1CCCCN2[C@@H](CO)[C@@H](c3ccc(-c4ccccc4)cc3)[C@@H]2C1` is -0.151% (inactive); for `Oc1c(CN2CCCC2)cc(COCc2ccccc2)c2cccnc12` it is 64.5% (active); for `C[C@H](CO)N1C[C@H](C)[C@@H](CN(C)C)Oc2cc(C#Cc3ccccc3)ccc2S1(=O)=O` it is 8.14% (inactive). The figure for `O=C(C[C@@H]1CC[C@H]2[C@@H](COC[C@@H](O)CN2C(=O)Nc2ccc(F)cc2)O1)NCC1CC1` is 1.68% (inactive); for `O=C(NCCN1C(=O)C2C3C=CC(C3)C2C1=O)Nc1ccccn1` (stereo not given) it is 0.008% (inactive).

Regarding `COc1cc(C2C(C(=O)Nc3ccccc3OC)=C(C)Nc3ncnn32)ccc1O` (stereo not given), the inhibition was 7.59% (inactive). For `O=C(C[C@@H]1C[C@@H]2c3cc(NC(=O)CC4CC4)ccc3O[C@@H]2[C@@H](CO)O1)NCCN1CCCCC1`, the inhibition is -1.06% (inactive).

For `C[C@H]1CN([C@@H](C)CO)C(=O)c2cc(NC(=O)Cn3cnnn3)ccc2O[C@@H]1CN(C)C(=O)Nc1ccccc1`, the inhibition was -0.158% (inactive). For the molecule `CNC(=S)N/N=C/c1ccc(N2CCOCC2)s1`, the inhibition was 46.8% (active). The figure for `CCCNC(=O)N(C)C[C@@H]1Oc2ncc(C#CCc3ccccc3)cc2C(=O)N([C@@H](C)CO)C[C@H]1C` is -5.08% (inactive). The figure for `C/C(=N\Nc1nc(N2CCOCC2)nc(N2CCOCC2)n1)c1ccc([N+](=O)[O-])cc1` is 15.4% (inactive); for `O=C1c2cccc3cccc(c23)C(=O)N1CCCCCc1n[nH]c(=S)o1` it is 28.3% (active); for `CNC(=O)C[C@@H]1CC[C@@H]2[C@H](COc3ccc(NC(=O)Nc4ccccc4)cc3C(=O)N2C)O1` it is -2.84% (inactive). For `C#CCOCCOCCOCCNc1nc(N2CCN(C(=O)[C@H](CCCCN)n3cc([C@@H](N)C(C)CC)nn3)CC2)nc(N2CCN(C(=O)[C@H](Cc3ccc(O)cc3)n3cc([C@@H](N)C(C)CC)nn3)CC2)n1` (stereo not given in full), the inhibition was 45.7% (active). Take `CCOC(=O)N1CCN(C(=O)C(C)NC(=O)c2ccco2)CC1` (stereo not given): the inhibition was -22% (inactive). Regarding `O=C(C[C@@H]1CC[C@H]2[C@@H](COC[C@H](O)CN2C(=O)Nc2ccc(Cl)cc2)O1)NCC1CC1`, the inhibition is -0.418% (inactive).

Consider `O=C(CCCN1C(=O)c2cccc3cccc(c23)C1=O)N1CCN(Cc2ccc3c(c2)OCO3)CC1`, for which the inhibition was -11.4% (inactive). The figure for `COCC(=O)N1CC[C@@H]2[C@@H](CO)Nc3ccc(-c4ccc(C(=O)N(C)C)cc4)cc3[C@@H]21` is -12.5% (inactive); for `Cc1cccc(-n2cnc(C(=O)Nc3cccnc3)c2)n1` it is -3.7% (inactive); for `COc1ccc(-c2ccc([C@@H]3[C@@H](C#N)N(C(=O)C4CCC4)[C@@H]3CO)cc2)cc1` it is -0.479% (inactive). In the case of `COCC(=O)N1C[C@@H](C)[C@H](OC)CN(C)C(=O)c2ccc(NC(=O)c3ccc(OC)cc3)cc2OC[C@@H]1C`, the inhibition was -7.16% (inactive). In the case of `COc1ccc(S(=O)(=O)N[C@@H]2CC[C@@H](CC(=O)NCCc3ccccc3)O[C@@H]2CO)cc1`, the inhibition is -3.62% (inactive). The figure for `Cc1noc(C)c1NC(=O)Nc1ccc2c(c1)C(=O)N([C@@H](C)CO)C[C@H](C)[C@@H](CN(C)Cc1ccncc1)OCCCC[C@@H](C)O2` is -0.402% (inactive). With `CC(NC(=O)c1ccco1)C(=O)Nc1nc(-c2ccccn2)cs1` (stereo not given), the inhibition was 65.4% (active).

With `COc1ccccc1-c1cn(CC[C@@H]2CC[C@@H](NC(=O)c3ccccc3F)[C@H](CO)O2)nn1`, the inhibition was 1.05% (inactive). The figure for `O=C(Nc1nncs1)c1cccc(S(=O)(=O)N2CCCCC2)c1` is -5.27% (inactive); for `C[C@H]1CN([C@@H](C)CO)C(=O)c2cc(NC(=O)NC3CCCCC3)ccc2O[C@@H]1CN(C)C(=O)Nc1cccc2ccccc12` it is 0.153% (inactive); for `Cc1c(NC(=O)CSc2cccc3cccnc23)c(=O)n(-c2ccccc2)n1C` it is 93.2% (active).

For `Oc1c(CN2CCN(c3ccc(F)cc3)CC2)cc(Cl)c2cccnc12`, the inhibition was 73.2% (active). As to `CN(C)c1ccc2c(c1)[C@H]1C[C@H](CC(=O)O)O[C@H](CO)[C@H]1O2`, the inhibition is 22.1% (inactive).

Regarding `COC(=O)CC1=NN(c2nc(C)cc(C)n2)C(=O)C1`, the inhibition was 13.9% (active). The figure for `CCC(C)[C@@H](C(=O)N1CCNCC1)n1cc(CCCCN)nn1` (stereo not given in full) is 7.8% (inactive); for `C[C@H]1CN([C@@H](C)CO)C(=O)c2cc(-c3ccccc3F)cnc2O[C@@H]1CN(C)C` it is 6.21% (inactive); for `CO[C@@H]1CN(C)C(=O)c2cc(NS(=O)(=O)Cc3ccccc3)ccc2OC[C@H](C)NC[C@H]1C` it is 1.43% (inactive).

As for `Cc1ccc(Cc2nnc(SCC(=O)Nc3ccccc3C)[nH]c2=O)cc1`, the inhibition was -1.06% (inactive). As for `COc1ccc(-n2c(O)c(C=NCC(c3ccco3)N3CCCC3)c3ccccc3c2=O)cc1OC` (stereo not given), the inhibition is 5.52% (inactive). The figure for `COc1ccc(Cc2nnc(SCC(=O)Nc3ccc(C)c(Cl)c3)[nH]c2=O)cc1` is -0.289% (inactive); for `CCCN1C[C@@H](C)[C@H](OC)CN(C)C(=O)c2ccc(NC(=O)C3CCOCC3)cc2OC[C@@H]1C` it is -0.135% (inactive). With `O=S(=O)(c1ccc(F)cc1)N1CCCCN2[C@H](CO)[C@@H](c3ccc(C#CC4CCCC4)cc3)[C@H]2C1`, the inhibition was 5.01% (inactive).
